Consider 1 sequence from US5750335, “Screening for genetic variation” (Massachusetts Institute of Technology).

The target in this assay is T1, MutS (Salmonella typhimurium, UniProt P0A1Y0 P0A1Y0:1-855).
T1 sequence: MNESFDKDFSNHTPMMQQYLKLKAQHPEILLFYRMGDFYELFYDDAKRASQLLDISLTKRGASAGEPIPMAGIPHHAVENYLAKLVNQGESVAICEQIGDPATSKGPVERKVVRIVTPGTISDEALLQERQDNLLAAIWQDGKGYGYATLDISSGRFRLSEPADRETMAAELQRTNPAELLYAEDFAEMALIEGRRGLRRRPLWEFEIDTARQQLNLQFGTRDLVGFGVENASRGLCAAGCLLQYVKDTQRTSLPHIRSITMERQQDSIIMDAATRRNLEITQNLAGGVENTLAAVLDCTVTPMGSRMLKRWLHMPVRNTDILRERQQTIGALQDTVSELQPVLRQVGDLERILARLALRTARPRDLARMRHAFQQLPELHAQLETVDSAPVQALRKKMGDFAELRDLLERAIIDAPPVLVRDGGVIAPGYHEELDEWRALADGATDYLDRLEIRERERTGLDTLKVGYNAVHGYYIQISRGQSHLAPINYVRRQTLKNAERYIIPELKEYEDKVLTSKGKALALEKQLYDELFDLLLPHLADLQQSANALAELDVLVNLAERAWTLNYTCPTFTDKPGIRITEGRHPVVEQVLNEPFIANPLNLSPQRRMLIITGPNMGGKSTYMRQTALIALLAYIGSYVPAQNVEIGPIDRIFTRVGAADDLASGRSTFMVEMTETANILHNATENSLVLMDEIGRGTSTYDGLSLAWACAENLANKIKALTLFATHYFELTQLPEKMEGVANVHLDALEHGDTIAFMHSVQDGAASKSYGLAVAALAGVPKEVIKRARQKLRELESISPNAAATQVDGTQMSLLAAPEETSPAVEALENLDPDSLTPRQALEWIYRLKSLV
The assay is described as follows: pulldown; homoduplex control precipitated 53 fold less; 5 mM MgCl2, on ice, competitor DNA. The following applies: tags: none (overproduced from pGW1825); chain copies: 2; label: 32P on DG6R; fully matched homoduplex; second strand (DG5) copied as printed, pairs with DG6R only if read 3'-5' relative to it; dsDNA, one strand shown. Here is the method:
Affinity fractionation of heteroduplex nucleic acid was performed as follows. Two binding reactions were incubated on ice for 30 minutes, one containing heteroduplex nucleic acid and a control containing homoduplex DNA. The heteroduplex reaction contained 14.5 pMol of MutS, 200 fmol of DG-4/6 Het, and 2 ug of competitor nucleic acid in a total volume of 20 ul. The control reaction contained 14.5 pmol of MutS, 200 fmol of DG-5/6 Hom, and 2 ug of competitor nucleic acid in a total volume of 20 ul. After 30 minutes on ice, 5 ul of anti-MutS antibody was added to each binding reaction, and the result was incubated on ice for 60 minutes. 10 ul of Staphylococcus aureus cells that had been washed twice in assay buffer were added to both binding reactions (see McKay, 1981, supra) and the result was incubated on ice for an additional 30 minutes. Both reactions were then spun in a microfuge for 3 minutes at 4° C. and the pellet was washed 8 times in assay buffer.
Consider GATCCGTCGACCTGCA, for which the binding signal is 1 fold (reference).
